The nature of experiment [1]: qHTS of pediatric cancer cell lines to identify multiple opportunities for drug repurposing: Primary screen for DAOY cells (AID 1347090). Further: nearly all actives have a fitted effect of over 55% in size. Further: potency means the concentration at half of the fitted maximal effect. The method in brief: (§1)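 Viability measured as metabolically active cells via CellTiter-Glo luminescence following 48 hours of compound exposure, 11-point dilutions in confirmatory testing. 500-1,000 cells/well plated 5 hours before dosing; controls were DMSO and 2.3 µM bortezomib.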

Experiment [2] is described as follows: qHTS of pediatric cancer cell lines to identify multiple opportunities for drug repurposing: Primary screen for SJ-GBM2 cells (AID 1347091). Further: potency means the concentration at half of the fitted maximal effect. The method in brief: as §1
(In general: Quantitative high-throughput screening tests each substance at several concentrations.)

Experiment [3] can be described thus: qHTS of pediatric cancer cell lines to identify multiple opportunities for drug repurposing: Primary screen for A673 cells (AID 1347092). Further: nearly all actives have a fitted effect of over 45% in size. Further: potency means the concentration at half of the fitted maximal effect. The method in brief:
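48 h compound exposure, A673, 500-1,000 cells/well, 37 degrees C/5% CO2. MIPE: 11-point, 0.78 nM-46 µM; NPC: 8-point, 0.59 nM-46 µM (final). Readout CellTiter-Glo luminescence after 15 min RT.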

A short description of experiment [4]: qHTS of pediatric cancer cell lines to identify multiple opportunities for drug repurposing: Primary screen for SK-N-MC cells (AID 1347093). Further: potency means the concentration at half of the fitted maximal effect. The method in brief:
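Metabolically active cells were quantified by ATP-dependent luminescence (CellTiter-Glo, 15 min at room temperature) following 48 h treatment. Cells had been plated at 500-1,000 per well and settled for 5 h beforehand.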

Experiment [5] can be described thus: qHTS of pediatric cancer cell lines to identify multiple opportunities for drug repurposing: Primary screen for U-2 OS cells (AID 1347096). Further: nearly all actives have a fitted effect of over 50% in size. Further: potency means the concentration at half of the fitted maximal effect. An outline of the steps:
(§2)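 Viability after 48 h compound treatment at 37C, 500-1,000 cells/well, read as ATP luminescence with CellTiter-Glo. Primary screens used 11-point (MIPE, 0.78 nM-46 µM) or 8-point (NPC, 0.59 nM-46 µM) final concentrations; follow-up screens used 11-point dilutions.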

Experiment [6] in a line: qHTS of pediatric cancer cell lines to identify multiple opportunities for drug repurposing: Primary screen for Saos-2 cells (AID 1347097). Further: nearly all actives have a fitted effect of over 40% in size. Further: potency means the concentration at half of the fitted maximal effect. An outline of the steps:
(§3)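 Quantitative HTS format: each compound titrated (MIPE 11 points from 0.78 nM, NPC 8 points from 0.59 nM) onto cells plated 5 hours earlier. After 48 h at 37 degrees C, CellTiter-Glo luminescence was recorded.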

A short description of experiment [7]: qHTS of pediatric cancer cell lines to identify multiple opportunities for drug repurposing: Primary screen for NB1643 cells (AID 1347099). Further: nearly all actives have a fitted effect of over 50% in size. Further: potency means the concentration at half of the fitted maximal effect. The method in brief: as §3
A short description of experiment [8]: qHTS of pediatric cancer cell lines to identify multiple opportunities for drug repurposing: Primary screen for LAN-5 cells (AID 1347100). Further: potency means the concentration at half of the fitted maximal effect. An outline of the steps:
as §2

The nature of experiment [9]: qHTS of pediatric cancer cell lines to identify multiple opportunities for drug repurposing: Primary screen for BT-12 cells (AID 1347101). Further: nearly all actives have a fitted effect of over 25% in size. Further: potency means the concentration at half of the fitted maximal effect. An outline of the steps:
(§4)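 Cells (500-1,000/well) rested 5 h, then received compounds for 48 h; metabolically active cells were measured by CellTiter-Glo luminescence. Final concentrations spanned up to 46 µM (MIPE, 11-point) or 0.59 nM-46 µM (NPC, 8-point) in primary screens, 11-point in follow-ups.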

The nature of experiment [10]: qHTS of pediatric cancer cell lines to identify multiple opportunities for drug repurposing: Primary screen for Rh18 cells (AID 1347102). Further: nearly all actives have a fitted effect of over 65% in size. Further: potency means the concentration at half of the fitted maximal effect. The method in brief: as §2
A short description of experiment [11]: qHTS of pediatric cancer cell lines to identify multiple opportunities for drug repurposing: Primary screen for OHS-50 cells (AID 1347103). Further: nearly all actives have a fitted effect of over 40% in size. Further: potency means the concentration at half of the fitted maximal effect. The method in brief: as §4
Experiment [12] is described as follows: qHTS of pediatric cancer cell lines to identify multiple opportunities for drug repurposing: Primary screen for RD cells (AID 1347104). Further: nearly all actives have a fitted effect of over 55% in size. Further: potency means the concentration at half of the fitted maximal effect. An outline of the steps:
as §3

Experiment [13] can be described thus: qHTS of pediatric cancer cell lines to identify multiple opportunities for drug repurposing: Primary screen for MG 63 (6-TG R) cells (AID 1347105). Further: nearly all actives have a fitted effect of over 50% in size. Further: potency means the concentration at half of the fitted maximal effect. An outline of the steps:
as §3

A short description of experiment [14]: qHTS of pediatric cancer cell lines to identify multiple opportunities for drug repurposing: Primary screen for control Hh wild type fibroblast cells (AID 1347106).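 Further: series mostly up to about 46 µM; a drop in luminescence marks cytotoxicity and a rise apparent proliferation; nearly all actives have a fitted effect of over 55% in size.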 An outline of the steps: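 Cells (500-1,000/well) in growth media were settled 5 h at 37 degrees C, then given compounds for 48 h. Viability was read as CellTiter-Glo luminescence. Primary runs used MIPE at 11 points (0.78 nM-46 µM) and NPC at 8 points (0.59 nM-46 µM); follow-ups used 11 points.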

A short description of experiment [15]: qHTS of pediatric cancer cell lines to identify multiple opportunities for drug repurposing: Primary screen for BT-37 cells (AID 1347094). Further: potency means the concentration at half of the fitted maximal effect. The method in brief:
as §3

The nature of experiment [16]: qHTS of pediatric cancer cell lines to identify multiple opportunities for drug repurposing: Primary screen for SK-N-SH cells (AID 1347098). Further: nearly all actives have a fitted effect of over 65% in size. Further: potency means the concentration at half of the fitted maximal effect. An outline of the steps: as §4
The nature of experiment [17]: qHTS of pediatric cancer cell lines to identify multiple opportunities for drug repurposing: Primary screen for Rh30 cells (AID 1347107). Further: nearly all actives have a fitted effect of over 75% in size. Further: potency means the concentration at half of the fitted maximal effect. The method in brief:
as §2

Experiment [18] is described as follows: qHTS of pediatric cancer cell lines to identify multiple opportunities for drug repurposing: Primary screen for NB-EBc1 cells (AID 1347095). Further: potency means the concentration at half of the fitted maximal effect. An outline of the steps:
as §3

Experiment [19] in a line: qHTS of pediatric cancer cell lines to identify multiple opportunities for drug repurposing: Primary screen for Rh41 cells (AID 1347108). Further: nearly all actives have a fitted effect of over 70% in size. Further: potency means the concentration at half of the fitted maximal effect. The method in brief: as §3
Experiment [20] can be described thus: qHTS of pediatric cancer cell lines to identify multiple opportunities for drug repurposing: Confirmatory screen for NB1643 cells (AID 1347109). Further: nearly all actives have a fitted effect of over 45% in size. Further: potency means the concentration at half of the fitted maximal effect. An outline of the steps: as §2

Structures are written as SMILES. Records with an inconclusive call do not appear. Calls of active or inactive are those of the source. The call rests on the fitted dose curve; in most records, active means well fitted curve in the direction sought with a large enough effect; inconclusive means small, poorly fitted or top-dose-only effect, or another doubt; inactive means no such curve, though single readings can be large; an effect the other way counts as inactive or inconclusive.

Consider `CC(C)c1c(C(=O)Nc2ccccc2)c(-c2ccccc2)c(-c2ccc(F)cc2)n1CC[C@H](O)C[C@@H](O)CC(=O)O`, for which the Potency in [1] was 11.8 µM (active); in experiment [2] it was 16.6 µM (active); in experiment [3], 18.7 µM (active); in experiment [4] it was 23.5 µM (active); in experiment [5] it was 18.7 µM (active); in [6], 6.62 µM (active). Also, the Potency in experiment [7] is 20.9 µM (active); in [9] it was 5.44 µM (active); in experiment [10] it was 20.9 µM (active); in [11] it was 19.3 µM (active); in [13], 14.8 µM (active). Also, the Potency result in experiment [8], in [12] and in experiment [14] was “inactive” in each case.
For `C[C@]12CCC3=C4CCC(=O)C=C4CC[C@@H]3[C@H]1CC[C@@]2(O)CC#N`, the Potency entry in [1], in [2], in [3], in experiment [4], in experiment [15] and in experiment [5] was “inactive” each time. In addition, the Potency entry in experiment [6], in [16], in experiment [7], in experiment [8], in experiment [9] and in experiment [10] was “inactive” in each case. For the same molecule, the Potency entry in experiment [11], in experiment [12], in experiment [13] and in experiment [17] was “inactive” throughout.
Turning to `Cc1cnc(-c2cc(N3CCN(C(=O)CCS(C)(=O)=O)CC3)ncc2Cl)c(C)c1`, the Potency entry in [1], in [2], in experiment [18], in experiment [5], in [6] and in experiment [8] was “inactive” each time. The Potency entry in experiment [9], in experiment [10], in experiment [13], in experiment [14], in experiment [17] and in [19] was “inactive” throughout. In addition, the Potency result in [20] is “inactive”. The results for the Potency in experiment [3] and in experiment [4] were 4.69 µM (active) and 16.6 µM (active), respectively.
`CN1CCN2c3ncccc3Cc3ccccc3C2C1` (stereo not drawn): the Potency entry in experiment [1], in experiment [2], in experiment [3], in experiment [4], in [15] and in experiment [5] was “inactive” in each case. Moreover, the Potency result in [16], in [7], in [8], in experiment [9], in experiment [11] and in experiment [12] was “inactive” throughout. In addition, the Potency entry in experiment [13], in experiment [14] and in experiment [17] was “inactive” in each case.
Regarding `O=C(O)Cc1cccc(OCCCN(Cc2cccc(C(F)(F)F)c2Cl)CC(c2ccccc2)c2ccccc2)c1`, the Potency is 14.8 µM (active) in experiment [1]; 23.5 µM (active) in experiment [2]; 23.5 µM (active) in [3]; 6.62 µM (active) in experiment [4]; 27.3 µM (active) in [15]; 19.2 µM (active) in [16]. The Potency in experiment [9] is 24.3 µM (active); in [11], 27.3 µM (active); in experiment [12], 33.2 µM (active); in [13] it was 23.5 µM (active); in experiment [17] it was 23.5 µM (active); in experiment [19] it was 23.5 µM (active). Besides, the Potency entry in experiment [5], in experiment [6], in experiment [7] and in experiment [14] was “inactive” throughout.
Take `CCC(C)SSc1ncc[nH]1` (stereo not drawn): the Potency in experiment [1] is 18.7 µM (active); in experiment [2], 20.9 µM (active); in experiment [3], 18.7 µM (active); in experiment [4], 3.72 µM (active); in experiment [18], 5.9 µM (active); in experiment [6], 18.7 µM (active). For the same molecule, the Potency in experiment [8] was 14.8 µM (active); in experiment [11], 15.3 µM (active); in [12], 26.4 µM (active); in experiment [13], 23.5 µM (active); in [20], 18.5 µM (active). The Potency entry in experiment [5], in experiment [14] and in experiment [17] was “inactive” in each case.
In the case of `CN(C)CC[C@H](CSc1ccccc1)Nc1ccc(S(=O)(=O)NC(=O)c2ccc(N3CCN(Cc4ccccc4-c4ccc(Cl)cc4)CC3)cc2)cc1[N+](=O)[O-]`, the Potency was 18.7 µM (active) in experiment [1]; 0.0833 µM (active) in [2]; 3.72 µM (active) in [3]; 0.0148 µM (active) in experiment [4]; 0.0418 µM (active) in [18]; 14.8 µM (active) in experiment [5]. The Potency was 9.35 µM (active) in experiment [6]; 7.64 µM (active) in experiment [16]; 0.0187 µM (active) in experiment [7]; 0.0209 µM (active) in [8]; 0.187 µM (active) in [10]; 6.85 µM (active) in experiment [11]. Moreover, the Potency in experiment [12] was 5.9 µM (active); in [17] it was 11.8 µM (active); in [19], 11.8 µM (active); in experiment [20], 0.414 µM (active). The Potency entry in [14] was “inactive”.
Consider `CC(C)CN(C[C@@H](O)[C@H](Cc1ccccc1)NC(=O)O[C@H]1CO[C@H]2OCC[C@H]21)S(=O)(=O)c1ccc(N)cc1`, for which the Potency was 14.8 µM (active) in experiment [1]; 5.9 µM (active) in experiment [3]; 2.35 µM (active) in experiment [4]; 6.11 µM (active) in experiment [15]; 20.9 µM (active) in experiment [6]; 18.7 µM (active) in [7]. In addition, the values for the Potency in experiment [9], in experiment [11] and in [12] were 3.85 µM (active), 12.2 µM (active) and 14.8 µM (active), respectively. Also, the Potency result in experiment [2], in experiment [16] and in experiment [14] was “inactive” in each case.
Regarding `N#CC(c1ccc(Cl)cc1)c1c(Cl)cc(-n2ncc(=O)[nH]c2=O)cc1Cl` (stereo not drawn), the Potency was 9.35 µM (active) in [1]; 23.5 µM (active) in [2]; 11.8 µM (active) in [3]; 9.35 µM (active) in experiment [4]; 8.33 µM (active) in [18]; 9.35 µM (active) in experiment [6]. Also, the Potency in experiment [7] is 18.7 µM (active); in experiment [9], 21.7 µM (active); in experiment [11] it was 15.3 µM (active); in experiment [13] it was 14.8 µM (active). Moreover, the Potency result in experiment [14] is “inactive”.
For `O=C(c1ccc(F)c(F)c1Nc1ccc(I)cc1F)N1CC(O)([C@H]2CCCCN2)C1`, the Potency in experiment [1] is 18.7 µM (active); in experiment [2] it was 4.69 µM (active); in experiment [3], 0.0235 µM (active); in experiment [4] it was 1.48 µM (active); in experiment [15] it was 1.09 µM (active); in experiment [5] it was 14.8 µM (active). Further, the Potency in experiment [6] is 1.87 µM (active); in [16] it was 6.07 µM (active); in [8] it was 0.935 µM (active); in [9], 1.09 µM (active); in experiment [10], 16.6 µM (active); in experiment [11], 1.09 µM (active). Moreover, the figures for the Potency in [12], in experiment [13] and in experiment [19] were 0.526 µM (active), 29.6 µM (active) and 18.7 µM (active), respectively.
Take `O=C(O)C1=CC(O)C(O)[C@H](O)C1` (stereo partly drawn): the Potency entry in experiment [1], in [2], in experiment [3], in experiment [4], in [15] and in [5] was “inactive” in each case. For the same molecule, the Potency entry in experiment [6], in [16], in experiment [7], in [8], in experiment [9] and in experiment [10] was “inactive” throughout. For the same molecule, the Potency entry in experiment [11], in experiment [12], in experiment [13], in experiment [14], in experiment [17] and in experiment [19] was “inactive” throughout.
Take `NCC1CCC(C(=O)O)CC1` (stereo not drawn): the Potency entry in [1], in experiment [2], in [3], in [4], in [15] and in [5] was “inactive” throughout. The Potency entry in experiment [16], in [8], in experiment [9], in experiment [11], in [12] and in [13] was “inactive” each time. For the same molecule, the Potency entry in [14], in experiment [17] and in experiment [19] was “inactive” in each case.

These data come from PubChem BioAssay (NCATS).
